Measured values: PubChem BioAssay (NCI)
The panel holds about 79,000 compounds, 15% with a hit somewhere; the sample as a whole holds those more often. Activity calls are given as the source filed them. Rule as the data show it: active = growth inhibition above about 70%; inactive = the rest.

Experiments:
[1] = NCI Yeast Anticancer Drug Screen. Data for the rad52 strain (AID 147);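 also: 0% = growth of vehicle-treated control cultures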; settings: S. cerevisiae rad52 mutant growth inhibition, hits give high values
Outline: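 Growth of repair-deficient yeast cells was compared between compound-treated and vehicle-treated cultures to give percent inhibition.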

[2] = NCI Yeast Anticancer Drug Screen. Data for the wt1 strain (AID 149);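 also: 0% = growth of vehicle-treated wt1 cultures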; settings: S. cerevisiae wt1 strain (SPY 50644) growth inhibition, hits give high values
Outline: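 Yeast wt1 strain exposed to compounds; growth inhibition measured relative to vehicle-treated controls.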

[3] = NCI Yeast Anticancer Drug Screen. Data for the rad50EPP+ strain (AID 151);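 also: 0% = growth of vehicle-treated control cultures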; settings: S. cerevisiae rad50 mutant strain, hits give high values
Outline: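 Measured: growth inhibition of rad50EPP+ yeast. Reference: vehicle-treated controls. Screen uses strains with defined genetic alterations in DNA damage repair or cell cycle control.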

[4] = NCI Yeast Anticancer Drug Screen. Data for the mgt1 strain (AID 153); settings: S. cerevisiae mgt1 mutant growth inhibition, hits give high values
Outline: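 Compounds were applied to mgt1 mutant yeast, and growth was then compared against vehicle-treated control cultures to give percent inhibition.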

[5] = NCI Yeast Anticancer Drug Screen. Data for the rad50 strain (AID 155);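 also: 0% = growth of vehicle-only cultures of the same strain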; settings: S. cerevisiae rad50 strain growth inhibition, hits give high values
Outline: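 Yeast carrying a defined DNA repair defect were exposed to test compounds, and growth was compared with vehicle-treated controls to give percent inhibition.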

[6] = NCI Yeast Anticancer Drug Screen. Data for the mec2-1 strain (AID 157); settings: S. cerevisiae mec2-1 strain, hits give high values
Outline: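 Compounds were applied to mec2-1 yeast cells. Their growth was then compared with that of vehicle-treated cultures to give growth inhibition.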

[7] = NCI Yeast Anticancer Drug Screen. Data for the rad14 strain (AID 159);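 also: 0% = growth of vehicle-treated control cultures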; settings: S. cerevisiae rad14 strain growth inhibition, hits give high values
Outline: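 Yeast cells carrying a defined DNA-repair defect were exposed to compounds, and growth inhibition was calculated relative to vehicle-treated control cultures.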

[8] = NCI Yeast Anticancer Drug Screen. Data for the sgs1 mgt1 strain (AID 161);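 also: 0% = growth of cultures given vehicle only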; settings: S. cerevisiae sgs1 mgt1 strain, hits give high values
Outline: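 This yeast growth screen uses a strain with defined DNA-repair lesions; compound-treated growth is compared with vehicle-treated growth.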

[9] = NCI Yeast Anticancer Drug Screen. Data for the CLN2oe strain (AID 163);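 also: 0% = growth of vehicle-only control cultures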; settings: S. cerevisiae CLN2oe strain, hits give high values
Outline: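 Cells of an engineered yeast line with disturbed cell-cycle regulation are treated with compound. Inhibition of growth is then calculated relative to the vehicle-treated reference.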

[10] = NCI Yeast Anticancer Drug Screen. Data for the cln2 rad14 strain (AID 165);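 also: 0% = growth equal to vehicle treated cultures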; settings: S. cerevisiae cln2 rad14 strain, hits give high values
Outline: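 Strain: cln2 rad14 yeast, altered in cell cycle control and DNA damage repair. Read-out: growth inhibition vs vehicle.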

[11] = NCI Yeast Anticancer Drug Screen. Data for the bub3 strain (AID 167); settings: S. cerevisiae bub3 mutant strain, hits give high values
Outline: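 Compounds were applied to a genetically altered yeast strain carrying a cell-cycle control defect. Growth inhibition was scored against vehicle-treated controls.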

[12] = NCI Yeast Anticancer Drug Screen. Data for the wt2 strain (AID 169);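 also: 0% = growth of vehicle-treated yeast cultures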; settings: S. cerevisiae wt2 strain growth inhibition, hits give high values
Outline: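 Growth of compound-treated yeast is measured and expressed as inhibition relative to vehicle-only controls.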

[13] = NCI Yeast Anticancer Drug Screen. Data for the mlh1 strain (AID 171);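 also: 0% = growth of vehicle-treated control cultures of the same strain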; settings: S. cerevisiae mlh1 strain growth inhibition, hits give high values
Outline: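 Test agents were incubated with yeast bearing a defined DNA damage repair or cell cycle control alteration; values are growth inhibition normalised to vehicle-treated cultures.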

[14] = NCI Yeast Anticancer Drug Screen. Data for the sgs1 strain (AID 173);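 also: 0% = growth of vehicle-only control cultures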; settings: S. cerevisiae sgs1 mutant, hits give high values
Outline: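 Strain with an altered DNA repair or cell cycle pathway exposed to compound. Growth then measured. Value = inhibition versus vehicle control.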

[15] = NCI Yeast Anticancer Drug Screen. Data for the mlh1 rad18 strain (AID 175); settings: S. cerevisiae mlh1 rad18 strain growth inhibition, hits give high values
Outline: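 A repair-deficient yeast strain is exposed to test compound, and growth is scored relative to vehicle-treated controls.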

[16] = NCI Yeast Anticancer Drug Screen. Data for the rad18 strain (AID 177); settings: S. cerevisiae rad18 mutant growth inhibition, hits give high values
Outline: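 DNA-repair-defective yeast; compound treatment; growth inhibition scored against vehicle.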

[17] = at 5.0 µM (retest, dose inferred, filed as 0.5)
[18] = at 50.0 µM (retest, dose inferred, filed as 5.0)

Measured: growth inhibition

CN(C)CCNc1ccc2ncn3c4ccc(O)cc4c(=O)c1c23
active: [5]; [18] 86%
inactive: [1]; at 1.2 µM -10% | [1]; at 3.7 µM 3% | [1]; at 11.0 µM 4% | [1]; at 33.0 µM 3% | [1]; at 100.0 µM 30% | [2]; at 1.2 µM -21% | [2]; at 3.7 µM -6% | [2]; at 11.0 µM -21% | [2]; at 33.0 µM 0% | [2]; at 100.0 µM -27% | [3]; at 1.2 µM -33% | [3]; at 3.7 µM -12% | [3]; at 11.0 µM -21% | [3]; at 33.0 µM -1% | [3]; at 100.0 µM 5% | [4]; at 1.2 µM -5% | [4]; at 3.7 µM 7% | [4]; at 11.0 µM -19% | [4]; at 33.0 µM -10% | [4]; at 100.0 µM 2% | [5]; at 1.2 µM -14% | [5]; at 3.7 µM 4% | [5]; [17] 50% | [5]; at 11.0 µM -6% | [5]; at 33.0 µM 8% | [5]; at 50.0 µM -17.1% | [5]; at 100.0 µM 22% | [6]; at 1.2 µM -12% | [6]; at 3.7 µM -7% | [6]; [17] 0% | [6]; at 11.0 µM -4% | [6]; at 33.0 µM -9% | [6]; [18] 7% | [6]; at 50.0 µM -10.1% | [6]; at 100.0 µM -20% | [7]; at 1.2 µM -35% | [7]; at 3.7 µM -35% | [7]; at 11.0 µM -31% | [7]; at 33.0 µM -30% | [7]; at 100.0 µM -23% | [8]; [17] 13% | [8]; [18] 7% | [8]; at 50.0 µM -10.6% | [9]; at 1.2 µM -12% | [9]; at 3.7 µM 1% | [9]; at 11.0 µM 9% | [9]; at 33.0 µM 13% | [9]; at 100.0 µM 8% | [10]; [17] 9% | [10]; [18] 12% | [10]; at 50.0 µM 27.6% | [11]; at 1.2 µM -19% | [11]; at 3.7 µM -12% | [11]; [17] 11% | [11]; at 11.0 µM -14% | [11]; at 33.0 µM 3% | [11]; [18] 11% | [11]; at 50.0 µM -1% | [11]; at 100.0 µM 7% | [12]; at 1.2 µM -8% | [12]; at 3.7 µM -3% | [12]; at 11.0 µM -2% | [12]; at 33.0 µM -8% | [12]; at 100.0 µM -11% | [13]; at 1.2 µM -23% | [13]; at 3.7 µM -21% | [13]; at 11.0 µM -15% | [13]; at 33.0 µM -4% | [13]; at 100.0 µM -8% | [14]; at 1.2 µM -21% | [14]; at 3.7 µM -17% | [14]; at 11.0 µM -3% | [14]; at 33.0 µM -16% | [14]; at 100.0 µM -23% | [15]; [17] 4% | [15]; [18] 12% | [15]; at 50.0 µM -48.5% | [16]; at 1.2 µM -23% | [16]; at 3.7 µM -1% | [16]; at 11.0 µM -9% | [16]; at 33.0 µM -12% | [16]; at 100.0 µM -12%
